The values below come from PubChem BioAssay (NCATS).

Assay [1] concerns the target alpha-glucosidase (Oryza sativa, rice) (UniProt Q653V4). Kind of assay: Counterscreen for Glucocerebrosidase Inhibitors: qHTS Assay for Rice alpha-Glucosidase at pH 5.0 (AID 997).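 Note: 0% = full activity with enzyme and -100% = basal without enzyme.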 In outline:
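Endpoint fluorogenic assay at pH 5.0: compounds (0.7 nM to 77 uM) titrated against 4 nM rice enzyme and 400 uM 4-MU-alpha-glucoside for 20 min at room temperature; NaOH/glycine stop, read ex 365/em 440 nm, Hill-fitted AC50.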
A general note: Counterscreens check selectivity or assay interference.

Assay [2] in a line: Validation of Assay for Modulators of Lamin A Splicing (AID 1459; active = well fitted curve in the direction sought with a large enough effect in the signal ratio; the % refers to the signal ratio;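 note: cells exposed to compound for two days before reading; 0% is about no effect; ratio rise marks activators and ratio drop marks inhibitors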). In outline:
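Dual-reporter HeLa S3 line (lamin A-EGFP minigene, DsRed2) treated with compounds 48 hrs, 0.5% DMSO final. Endpoint: EGFP/DsRed2 total intensity ratio from laser-scanning microplate cytometry.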

Assay [3] in a line: Counterscreen for APE1 Inhibitors: Fluorescent Dye Displacement Validation Assay (AID 1707).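 Note: plate controls were ThO with dsDNA and no compound for no effect and ThO without dsDNA for full effect.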 In short, it runs like this:
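Counterscreen flags promiscuous DNA binders: compounds displacing ThO from duplex DNA (abasic THF site, 50 nM) reduce 540 nm emission (480 nm excitation). ThO 250 nM final; Tris-HCl pH 7.5 with NaCl, MgCl2 and Tween-20.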

In assay [4] the target is Endonuclease 4 (Escherichia coli (strain K12)) (UniProt P0A6C1). Kind of assay: Counterscreen for APE1 Inhibitors: qHTS Validation Assay for Inhibitors of Endonuclease IV (AID 1708). Note: % is set by controls: 0 for no effect and ±100 for the full control effect. In short, it runs like this:
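The reaction buffer contained 50 mM Tris-HCl pH 7.5, 50 mM NaCl, 2 mM MgCl2, 1 mM DTT and 0.01% Tween-20. Incision of a 50 nM fluorophore/quencher THF substrate by 2 nM enzyme was measured kinetically.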

Assay [5] in a line: qHTS for differential inhibitors of proliferation of Plasmodium falciparum line Dd2 (AID 1882).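 For activity change, negative = inhibition: compound exposure of 72 h on infected erythrocytes; plate controls were DMSO vehicle for no effect and 0.29 µM artemisinin for full effect.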 Note: nearly all actives have a fitted effect of over 65% in size. Note: potency is the fitted concentration of half-maximal effect. The following applies: Potency: Plasmodium falciparum Dd2 proliferation inhibition. In short, it runs like this:
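RBC culture, 0.3% parasitemia / 2.5% Hct final; cpd added by pin tool in DMSO; 72 h, 37 C, 5% CO2; lysis buffer + SYBR Green I, o/n RT dark; FI 485/535; norm. to artemisinin 0.29 uM and DMSO.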
On the technique in general: qHTS replaces the single test concentration by a dilution series.

Assay [6] is described as follows: qHTS Assay for Modulators of Human Peripheral Myelin Protein 22 (PMP22) Expression/Activity (AID 1967; active = well fitted curve in the direction sought with a large enough effect in the signal ratio; the % refers to the signal ratio;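 note: 0% = untreated cells and 100% end not stated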). In short, it runs like this:
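Engineered MSC80 cells, Pmp22-promoter green and EF-alpha red luciferase reporters; 24h compound treatment at 37 °C. Concentration-response fits on green, red and ratio signals, each overlap-corrected, with %Activity normalized to untreated wells.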

The target of assay [7] is Ferritin light chain (Equus caballus) (UniProt P02791). Kind of assay: qHTS Validation Assay for Identification of Novel General Anesthetics (AID 2323). Note: % is set by controls: 0 for no effect and ±100 for the full control effect. In short, it runs like this:
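Normalized fluorescence response, scaled between free 1-AMA and 1-AMA/apoferritin complex, fitted to a four-parameter Hill equation for concentration-effect values. Binding mix: 10 uM horse-spleen apoferritin, 50% saturated 1-AMA in PBS; read 380/535 nm after 10 min.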

The target in assay [8] is ATP-dependent DNA helicase Q1 (Homo sapiens) (UniProt P46063). Kind of assay: qHTS Validation Assay for Inhibitors of RecQ-Like Dna Helicase 1 (RECQ1) (AID 2353).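 For activity change, negative = inhibition: plate controls were DMSO vehicle for no effect and enzyme-free control for full effect.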 Note: potency is the fitted concentration of half-maximal effect. In outline:
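RECQ1T1 50 nM; forked duplex (20 bp + 30-nt ss tails) 200 nM, ATP 2 mM final; pH 8.0, 2 mM MgCl2, 2.5 ug/ml poly(dI-dC); 15 min compound preincubation; discontinuous kinetic read over 2 h at RT.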

The target of assay [9] is RecQ-like DNA helicase BLM (Homo sapiens) (UniProt P54132). Kind of assay: qHTS Validation Assay for Inhibitors of Bloom's syndrome helicase (BLM) (AID 2364).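 For activity change, negative = inhibition: plate controls were DMSO vehicle for no effect and enzyme-free control for full effect.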 Note: potency is the fitted concentration of half-maximal effect. In short, it runs like this: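 Forked 20-bp duplex substrate (200 nM, TAMRA/BHQ-2) plus 2 mM ATP added after 15 min compound preincubation with 50 nM enzyme, pH 8.0, poly(dI-dC) 2.5 ug/ml. Strand separation followed by fluorescence (525/598 nm) over 2 h, normalized to enzyme-free and DMSO controls.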
Sequence of RecQ-like DNA helicase BLM (Homo sapiens) (P54132 whole entry, looked up): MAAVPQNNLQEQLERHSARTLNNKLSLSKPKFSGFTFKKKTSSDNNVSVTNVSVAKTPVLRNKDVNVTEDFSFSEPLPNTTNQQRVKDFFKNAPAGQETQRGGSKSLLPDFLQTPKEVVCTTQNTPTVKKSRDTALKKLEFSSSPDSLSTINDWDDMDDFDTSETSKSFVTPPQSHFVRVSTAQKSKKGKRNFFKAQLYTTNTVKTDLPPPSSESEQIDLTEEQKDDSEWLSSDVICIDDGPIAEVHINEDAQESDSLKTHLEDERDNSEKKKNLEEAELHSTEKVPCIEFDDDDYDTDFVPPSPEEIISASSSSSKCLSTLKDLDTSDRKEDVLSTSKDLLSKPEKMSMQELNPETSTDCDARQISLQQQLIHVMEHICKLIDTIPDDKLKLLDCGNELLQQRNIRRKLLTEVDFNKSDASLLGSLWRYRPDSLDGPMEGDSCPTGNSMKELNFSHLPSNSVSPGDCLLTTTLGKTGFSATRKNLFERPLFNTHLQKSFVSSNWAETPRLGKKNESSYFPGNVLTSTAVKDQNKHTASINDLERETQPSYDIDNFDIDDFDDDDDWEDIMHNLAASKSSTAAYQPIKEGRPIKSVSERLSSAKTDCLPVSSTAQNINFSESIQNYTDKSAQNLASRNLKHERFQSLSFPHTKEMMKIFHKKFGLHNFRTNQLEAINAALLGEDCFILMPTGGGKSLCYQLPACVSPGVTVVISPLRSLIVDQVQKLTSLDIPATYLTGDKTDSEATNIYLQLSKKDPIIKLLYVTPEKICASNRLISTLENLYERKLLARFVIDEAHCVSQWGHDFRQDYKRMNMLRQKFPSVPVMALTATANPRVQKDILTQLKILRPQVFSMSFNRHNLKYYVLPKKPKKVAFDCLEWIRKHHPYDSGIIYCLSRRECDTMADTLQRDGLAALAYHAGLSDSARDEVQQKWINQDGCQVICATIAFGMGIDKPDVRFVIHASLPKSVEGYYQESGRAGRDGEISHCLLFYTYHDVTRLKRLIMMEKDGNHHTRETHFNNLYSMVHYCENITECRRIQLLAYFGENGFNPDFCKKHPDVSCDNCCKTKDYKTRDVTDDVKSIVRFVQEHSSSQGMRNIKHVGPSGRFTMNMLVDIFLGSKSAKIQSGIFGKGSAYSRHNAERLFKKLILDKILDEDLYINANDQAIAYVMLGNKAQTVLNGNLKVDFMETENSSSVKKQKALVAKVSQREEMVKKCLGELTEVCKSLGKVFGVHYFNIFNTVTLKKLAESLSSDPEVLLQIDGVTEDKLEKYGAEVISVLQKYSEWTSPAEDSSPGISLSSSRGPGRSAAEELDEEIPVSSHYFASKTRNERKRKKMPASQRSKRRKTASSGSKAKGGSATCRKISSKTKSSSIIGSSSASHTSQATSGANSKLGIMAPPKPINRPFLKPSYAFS

Assay [10] in a line: qHTS Assay for Lipid Storage Modulators (AID 1519; calls by dose curve; for activity change, negative = inhibition: % is set by controls: 0 for no effect and ±100 for the full control effect). The following applies: Drosophila S3 cells, BODIPY lipid droplet/cell ratio, laser cytometry, cells loaded with oleic acid. In short, it runs like this:
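Cells seeded at 5,000 per well were treated with compounds over a concentration series and loaded with oleic acid (400 uM, as added). Lipid droplet fluorescence (488 nm excitation, 500-530 nm channel) was read by laser-scanning cytometry and normalized to 20 uM Triacsin C.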

Assay [11] has as its target DNA repair nuclease/redox regulator APEX1 (Homo sapiens) (UniProt P27695). Kind of assay: qHTS Validation Assay for Inhibitors of the Human Apurinic/apyrimidinic Endonuclease 1 (APE1) (AID 1705; note: potency is the fitted concentration of half-maximal effect). In outline: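 Substrate: 50 nM final fluorophore/quencher THF-abasic duplex. Enzyme preincubated with compounds 15 min, RT. Progress derived from fluorescence difference, third minus first kinetic read.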

Assay [12] is described as follows: qHTS for differential inhibitors of proliferation of Plasmodium falciparum line GB4 (AID 1816).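 For activity change, negative = inhibition: 0% = vehicle DMSO and -100% = reference inhibitor.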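 Note: parasite growth measured after 72 h incubation.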 Note: potency is the fitted concentration of half-maximal effect. The following applies: Potency: Plasmodium falciparum GB4 proliferation inhibition.
Assay [13] can be described thus: qHTS for differential inhibitors of proliferation of Plasmodium falciparum line 3D7 (AID 1876). Note: potency is the fitted concentration of half-maximal effect.
Assay [14] can be described thus: qHTS for differential inhibitors of proliferation of Plasmodium falciparum line D10 (AID 1877).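 For activity change, negative = inhibition: plate controls were vehicle wells for no effect and reference inhibitor wells for full effect.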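 Note: parasites grown with compound for 72 h before DNA staining.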 Note: potency is the fitted concentration of half-maximal effect.
Assay [15] in a line: qHTS for differential inhibitors of proliferation of Plasmodium falciparum line W2 (AID 1883).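 For activity change, negative = inhibition: 0% = vehicle wells and -100% = control inhibitor wells.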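 Note: parasites grown with compound for 72 h before lysis and staining.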 Note: potency is the fitted concentration of half-maximal effect. The conditions noted are these: Potency: Plasmodium falciparum W2 proliferation inhibition.
Assay [16] is described as follows: qHTS for differential inhibitors of proliferation of Plasmodium falciparum line HB3 (AID 1886).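 For activity change, negative = inhibition: plate controls were vehicle for no effect and reference inhibitor for full effect.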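 Note: parasites grown with compound for 72 h before SYBR Green readout.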 Note: potency is the fitted concentration of half-maximal effect. The following applies: Potency: Plasmodium falciparum HB3 proliferation inhibition.
The nature of assay [17]: Cell Viability - LYMP1-002 - Assay at 24 hr (AID 993). Note: % is set by controls: 0 for no effect and ±100 for the full control effect. In short, it runs like this: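 CellTiter-Glo luminescence (intracellular ATP) after 24 h compound exposure, 37 C, in LYMP1-002 human lymphoblastoid cells; decreased ATP taken as cytotoxicity. AC50 from standard Hill fit of concentration-response curves.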
Assay [18] is described as follows: qHTS for differential inhibitors of proliferation of Plasmodium falciparum line 7G8 (AID 1815).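 Note: potency is the fitted concentration of half-maximal effect; parasite growth measured after three days of incubation.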
[19] abbreviates: measured here: cell count channel max response.
[20] abbreviates: measured here: lipid channel max response.

Values joined by “and” are separate entries in the source; they are usually repeats but may differ in a detail not shown here. Equal entries are not always repeated. Records with an inconclusive call do not appear. Active and inactive are the calls of the source. Unless noted, calls come from the whole dose curve; as a rule, active = well fitted curve in the direction sought with a large enough effect; inconclusive = small, poorly fitted or top-dose-only effect, or another doubt; inactive = no such curve, though single readings can be large; an effect the other way counts as inactive or inconclusive.

Sequence of DNA repair nuclease/redox regulator APEX1 (Homo sapiens) (P27695 whole entry, looked up): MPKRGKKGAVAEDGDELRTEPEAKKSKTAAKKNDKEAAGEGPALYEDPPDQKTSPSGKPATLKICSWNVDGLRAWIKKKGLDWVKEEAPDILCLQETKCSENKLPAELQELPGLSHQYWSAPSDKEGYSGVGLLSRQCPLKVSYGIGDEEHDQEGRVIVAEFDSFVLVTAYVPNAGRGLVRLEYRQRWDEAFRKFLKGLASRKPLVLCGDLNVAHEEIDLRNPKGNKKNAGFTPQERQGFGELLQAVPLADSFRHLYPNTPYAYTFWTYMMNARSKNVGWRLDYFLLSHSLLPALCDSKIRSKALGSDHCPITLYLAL
Sequence of Ferritin light chain (Equus caballus) (P02791 2-175 limits assumed): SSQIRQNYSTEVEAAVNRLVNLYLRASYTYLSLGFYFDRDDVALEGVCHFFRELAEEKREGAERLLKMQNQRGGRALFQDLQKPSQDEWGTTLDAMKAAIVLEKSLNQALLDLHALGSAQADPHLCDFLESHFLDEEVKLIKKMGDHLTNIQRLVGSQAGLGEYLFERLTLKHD
Sequence of ATP-dependent DNA helicase Q1 (Homo sapiens) (P46063 whole entry, looked up): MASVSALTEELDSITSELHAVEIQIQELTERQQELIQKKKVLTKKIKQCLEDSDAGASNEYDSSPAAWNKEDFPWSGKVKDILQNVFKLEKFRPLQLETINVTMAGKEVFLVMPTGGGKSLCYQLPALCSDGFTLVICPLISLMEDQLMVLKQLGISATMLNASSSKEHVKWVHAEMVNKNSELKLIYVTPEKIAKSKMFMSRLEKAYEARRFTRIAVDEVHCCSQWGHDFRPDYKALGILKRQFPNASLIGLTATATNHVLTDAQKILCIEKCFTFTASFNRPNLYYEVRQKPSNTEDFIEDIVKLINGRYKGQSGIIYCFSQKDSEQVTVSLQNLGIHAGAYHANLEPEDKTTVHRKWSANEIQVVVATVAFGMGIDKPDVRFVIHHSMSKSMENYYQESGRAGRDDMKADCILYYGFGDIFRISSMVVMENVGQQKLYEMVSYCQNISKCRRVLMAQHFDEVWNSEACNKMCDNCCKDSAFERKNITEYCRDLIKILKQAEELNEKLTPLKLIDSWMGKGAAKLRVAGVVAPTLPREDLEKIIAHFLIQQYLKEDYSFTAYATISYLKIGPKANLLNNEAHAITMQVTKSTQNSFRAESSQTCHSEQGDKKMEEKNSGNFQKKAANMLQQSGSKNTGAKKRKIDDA

Take `NO`: the result in assay [1], in assay [2] and in assay [6] was inactive. The Potency result in assay [3], in assay [4], in assay [5], in assay [7], in assay [8] and in [9] was “inactive” in each case.
As for `Cc1c(Nc2ncccc2C(=O)O)cccc1C(F)(F)F`, the activity change, negative = inhibition in assay [10] (at 25.7 µM (top of the series)) was -1.24% (inactive). Also, the max response is -9.98% in [10] (setting [19]) and -11.1% in assay [10] (setting [20]).
Turning to `C=C/C(C)=C/[C@@]1(C)SC(=O)C(C)=C1O`, the outcome in assay [2] and in assay [6] was inactive. Also, the figures for the Potency in assay [11] and in [8] were 1 µM (active) and 8.91 µM (active), respectively. For the same compound, the Potency entry in [3], in assay [12], in assay [13], in [14], in [5] and in [15] was “inactive” each time. Also, the Potency result in assay [16] and in [7] was “inactive” each time.
On to `CCCCC/C=C\CC(O)/C=C/c1cccc(CC(O)CCCCO)n1` (stereo unspecified), for which the compound was classed as inactive in [2]. Moreover, the Potency entry in [3], in [4], in assay [5], in [7], in assay [8] and in [9] was “inactive” in each case. For the same compound, the Potency in assay [13] is 14.1 µM (active).
Take `O=c1cc(-c2ccccc2)oc2c(O)c(O)ccc12`: the activity change, negative = inhibition in assay [10] (at 57.5 µM (top of the series)) was -5.17% (inactive). Also, the max response in assay [10] (setting [19]) was -10.5%; in [10] (setting [20]), -5.87%.
With `O=C(OCc1ccccc1)c1ccccc1`, in assay [10] (at 57.5 µM (top of the series)), the activity change, negative = inhibition is 9.34% (inactive). Also, the max response in [10] (setting [19]) was -2.84%; in assay [10] (setting [20]), 6.88%.
Regarding `Oc1ccccc1O`, the Potency entry in assay [17], in assay [3], in assay [7] and in [8] was “inactive” throughout. In [1], the result was inactive. The activity change, negative = inhibition in assay [10] (at 57.5 µM (top of the series)) was -4.75% (inactive). The figures for the max response in assay [10] (setting [19]) and in assay [10] (setting [20]) were -20.2% and -25.6%, respectively.
As to `CCCN(CC1CC1)c1nc(C)nc(Nc2c(Cl)cc(Cl)cc2Cl)c1Cl`, in assay [10] (at 57.5 µM (top of the series)), the activity change, negative = inhibition was -0.101% (inactive). Also, the max response in assay [10] (setting [19]) and in [10] (setting [20]) was -15.8% throughout. For the same compound, the Potency entry in assay [11], in assay [3], in assay [4], in [7] and in [8] was “inactive” in each case. In addition, the Potency in assay [18] is 3.55 µM (active); in assay [12], 3.98 µM (active); in assay [13], 2.82 µM (active); in assay [14], 3.98 µM (active); in [5], 11.2 µM (active); in assay [15], 3.16 µM (active). Besides, the Potency in [16] was 4.47 µM (active).
Turning to `Oc1c(Br)cc(Br)c2cccnc12`, in assay [10] (at 57.5 µM (top of the series)), the activity change, negative = inhibition is 1.03% (inactive). Also, the max response was found to be 0.383% in assay [10] (setting [19]) and 3.22% in [10] (setting [20]).
`O=C1C(SCCO)=C(SCCO)C(=O)c2ccccc21`: in assay [1], the call was inactive. The Potency result in assay [11], in assay [3], in [4] and in assay [8] was “inactive” each time. The Potency was 3.16 µM (active) in assay [18]; 2 µM (active) in assay [12]; 2.24 µM (active) in assay [13]; 11.2 µM (active) in [14]; 6.31 µM (active) in assay [5]; 10 µM (active) in assay [15]. Further, the Potency in [16] is 2 µM (active); in [9], 28.2 µM (active).
Regarding `O=C(/C=C/c1ccc(O)c(O)c1)OCCc1ccccc1`, the activity change, negative = inhibition in [10] (at 57.5 µM (top of the series)) was -2.35% (inactive) and -20.7% (inactive). Besides, the max response in [10] (setting [19]) was -15.3% and -76.7%; in assay [10] (setting [20]) it was -17.2% and -81.3%. The Potency entry in assay [4], in assay [7] and in assay [8] was “inactive” throughout. The Potency is 6.31 µM (active) in assay [18]; 5.01 µM (active) in [12]; 10 µM (active) in [13]; 12.6 µM (active) in assay [14]; 5.01 µM (active) in assay [15]; 10 µM (active) in [16].
Take `CN(C)c1ccc(/C=C2\C(=O)Nc3ccccc32)cc1`: the activity change, negative = inhibition in assay [10] (at 57.5 µM (top of the series)) is 0.655% (inactive). The max response in assay [10] (setting [19]) was -28.2%; in assay [10] (setting [20]), -23.7%. For the same compound, the Potency is 8.91 µM (active) in [18], 12.6 µM (active) in [12], 12.6 µM (active) in assay [15] and 10 µM (active) in [16]. For the same compound, in assay [8], the Potency entry was “inactive”.
Turning to `C[C@@H](CN1CCC(Cc2ccccc2)CC1)[C@@H](O)c1ccc(O)cc1`, in assay [10] (at 57.5 µM (top of the series)), the activity change, negative = inhibition is 0.466% (inactive). Also, the figures for the max response in [10] (setting [19]) and in assay [10] (setting [20]) were 15.4% and 14.5%, respectively. For the same compound, the Potency entry in [11], in assay [3], in [4], in [16], in assay [7] and in assay [8] was “inactive” each time. In addition, the Potency entry in assay [9] is “inactive”. Also, the Potency in assay [18] was 10 µM (active); in assay [12], 14.1 µM (active); in [15] it was 4.47 µM (active). Also, in [6], the compound was called inactive.
